Measured values reported in PubChem BioAssay (NCATS).
Several values for one entry are separate records, joined by “and”; a condition that tells them apart may be missing. Equal values may be shown once. A number with no mark means an inactive call. Inconclusive results are not listed. Where a call stands in place of a potency, no number is given. Activity calls are given as the source filed them. Unless noted, calls come from the whole dose curve; as a rule, active = well fitted curve in the direction sought with a large enough effect; inconclusive = small, poorly fitted or top-dose-only effect, or another doubt; inactive = no such curve, though single readings can be large; an effect the other way counts as inactive or inconclusive.

How the values were obtained:
[1] = Identifying Small Molecule Inhibitors of Pancreatic Cancer Stem Cells (SN12C, Adherent) (AID 1259358);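 note: cell survival measured after 48 h of compound exposure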; note: potency is the fitted concentration of half-maximal effect
Outline: (§1)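 Cytotoxicity read by CellTiter-Glo luminescence after 48 h compound exposure at 37C; percent activity scaled between DMSO-treated cells and cell-free wells. Spheroid formats used cells pre-formed 14 days in stem cell media on hydrogel.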

[2] = Identifying Small Molecule Inhibitors of Pancreatic Cancer Stem Cells (SN12C, Spheroid) (AID 1259360); details: Potency: SN12C spheroid viability; note: potency is the fitted concentration of half-maximal effect
Outline: (§2)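 Spheroids grown 14 days in stem cell media on hydrogel-coated nonadherent plates; 2D lines seeded directly. Compounds added after 4 h attachment, 48 h at 37C, 5% CO2; CellTiter-Glo luminescence normalized to DMSO (no inhibition) and no-cell wells (full inhibition).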

[3] = Identifying Small Molecule Inhibitors of Pancreatic Cancer Stem Cells (A278, Adherent) (AID 1259361); note: nearly all actives have a fitted effect of over 35% in size
Outline: as §1

[4] = Identifying Small Molecule Inhibitors of Pancreatic Cancer Stem Cells (Panc1, Adherent) (AID 1259362); details: Potency: viability; note: potency is the fitted concentration of half-maximal effect
Outline: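 Viability is scored by CellTiter-Glo luminescence 48 h after dosing, expressed as percent activity against vehicle and no-cell references. Spheroid formats rely on cells cultured 14 days in stem cell media beforehand.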

[5] = P-glycoprotein substrates identified in KB-8-5-11 adenocarcinoma cell line, qHTS therapeutic library screen (AID 1346987); note: nearly all actives have a fitted effect of over 65% in size; note: potency is the fitted concentration of half-maximal effect
Outline: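 Human cervical adenocarcinoma KB-8-5-11 cells, selected in colchicine to over-express P-gp and assayed without it, were exposed for 72 h to titrated compounds. An ATP-based luminescent viability signal gave AC50.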

[6] = NS1 protein of Zika virus - qHTS assay to identify small molecule inhibitors in human HEK 293 cells (AID 1347053); note: nearly all actives have a fitted effect of over 55% in size; note: potency is the fitted concentration of half-maximal effect
Outline: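 Read-out is a two-antibody TR-FRET for ZIKV NS1, normalized between uninfected cells and infected cells. Compound added 1 h before MR766 infection at MOI 0.5; human HEK 293 cells incubated 24 h, 37 C.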

[7] = qHTS of pediatric cancer cell lines to identify multiple opportunities for drug repurposing: Primary screen for SJ-GBM2 cells (AID 1347091); note: potency is the fitted concentration of half-maximal effect
Outline: (§3)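 Cell viability, CellTiter-Glo luminescence; 500-1,000 cells/well, 8- or 11-point titration, 48 h compound exposure at 37 degrees C, 5% CO2. Controls: DMSO neutral, bortezomib 2.3 µM final as positive.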

[8] = qHTS of pediatric cancer cell lines to identify multiple opportunities for drug repurposing: Primary screen for DAOY cells (AID 1347090); note: nearly all actives have a fitted effect of over 55% in size; note: potency is the fitted concentration of half-maximal effect
Outline: as §3

[9] = qHTS of pediatric cancer cell lines to identify multiple opportunities for drug repurposing: Primary screen for A673 cells (AID 1347092); note: nearly all actives have a fitted effect of over 45% in size; note: potency is the fitted concentration of half-maximal effect
Outline: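 Luminescence from CellTiter-Glo, taken after 15 min at room temperature, served as the proxy for metabolically active cells following 48 h treatment. Both potency and efficacy were taken from curves fitted to the titration data.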

[10] = Identifying Small Molecule Inhibitors of Pancreatic Cancer Stem Cells (Panc1, Spheroid) (AID 1259359);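 note: potency is the fitted concentration of half-maximal effect; compound exposure lasted 48 h before reading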
Outline: as §2

[11] = P-glycoprotein substrates identified in KB-3-1 adenocarcinoma cell line, qHTS therapeutic library screen (AID 1346986); note: nearly all actives have a fitted effect of over 60% in size;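 note: potency is the fitted concentration of half-maximal effect; potency is for cytotoxicity meaning loss of cell viability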
Outline: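 Dose-response cytotoxicity, KB-3-1 vs P-gp-high KB-8-5-11, no colchicine in assay medium. Read: CellTiter-Glo at 72 h.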

[12] = Natriuretic polypeptide receptor (hNpr1) antagonism - Pilot counterscreen GloSensor control cell line (AID 1347045; calls by dose curve; note: series mostly up to about 38 µM)
Outline: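 The SNP-driven cGMP luminescence signal (50 uM, 20 min, room temperature) was measured in GloSensor HEK293 control cells. Compounds were tested as a LOPAC titration series and preincubated for 30-50 min.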

[13] = biological target: Atrial natriuretic peptide receptor 2 (Homo sapiens) (UniProt P20594); experiment: Natriuretic polypeptide receptor (hNpr2) antagonism - Pilot subtype selectivity assay (AID 1347050; calls by dose curve)
Atrial natriuretic peptide receptor 2 (Homo sapiens), sequence (P20594 whole entry, looked up): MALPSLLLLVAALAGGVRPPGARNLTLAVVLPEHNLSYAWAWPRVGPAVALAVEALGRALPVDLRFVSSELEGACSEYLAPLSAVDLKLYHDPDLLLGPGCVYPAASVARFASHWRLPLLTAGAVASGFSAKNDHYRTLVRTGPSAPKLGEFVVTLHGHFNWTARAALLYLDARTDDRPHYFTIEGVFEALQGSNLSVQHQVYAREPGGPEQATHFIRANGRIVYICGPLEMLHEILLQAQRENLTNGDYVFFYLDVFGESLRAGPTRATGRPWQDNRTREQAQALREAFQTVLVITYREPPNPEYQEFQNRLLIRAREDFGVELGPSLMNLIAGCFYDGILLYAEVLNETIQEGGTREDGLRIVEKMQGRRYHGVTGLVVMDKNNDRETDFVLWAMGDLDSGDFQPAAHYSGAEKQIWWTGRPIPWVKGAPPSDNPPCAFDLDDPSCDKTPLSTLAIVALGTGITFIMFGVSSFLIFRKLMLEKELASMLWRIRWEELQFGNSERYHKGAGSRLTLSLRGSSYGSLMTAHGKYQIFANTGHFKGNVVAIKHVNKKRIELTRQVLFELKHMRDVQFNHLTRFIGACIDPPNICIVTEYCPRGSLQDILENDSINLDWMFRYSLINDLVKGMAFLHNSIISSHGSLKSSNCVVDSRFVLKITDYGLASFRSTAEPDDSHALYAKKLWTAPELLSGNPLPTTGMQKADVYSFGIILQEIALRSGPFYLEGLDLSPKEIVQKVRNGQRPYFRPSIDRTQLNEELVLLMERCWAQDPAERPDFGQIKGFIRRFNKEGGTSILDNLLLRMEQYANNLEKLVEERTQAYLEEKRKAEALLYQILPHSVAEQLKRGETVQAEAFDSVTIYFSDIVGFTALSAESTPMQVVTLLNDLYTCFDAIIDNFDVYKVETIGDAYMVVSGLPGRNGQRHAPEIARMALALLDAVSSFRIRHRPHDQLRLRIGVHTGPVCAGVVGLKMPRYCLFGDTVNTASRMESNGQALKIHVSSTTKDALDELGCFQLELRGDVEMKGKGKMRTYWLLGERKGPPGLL
Outline: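 Antagonist mode: compounds (LOPAC1280, seven 1:5 dilutions) added 30 min before 1 nM hNppC stimulation of hNpr2-HEK293 cGMP-sensor cells; luminescence read before and 20 min after agonist at ambient temperature.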

[14] = biological target: T1, Tyrosine-protein phosphatase non-receptor type substrate 1 (Homo sapiens) + Leukocyte surface antigen CD47 (Homo sapiens) (UniProt P78324+Q08722); experiment: CD47-SIRPalpha protein protein interaction - LANCE assay qHTS validation (AID 1347057; active = well fitted curve in the direction sought with a large enough effect in the signal ratio, with a control signal flat, not every such curve was filed as active; the % refers to the signal ratio; note: series mostly up to about 38 µM)
T1 sequence (P78324 whole entry, looked up, the tested form may be a part): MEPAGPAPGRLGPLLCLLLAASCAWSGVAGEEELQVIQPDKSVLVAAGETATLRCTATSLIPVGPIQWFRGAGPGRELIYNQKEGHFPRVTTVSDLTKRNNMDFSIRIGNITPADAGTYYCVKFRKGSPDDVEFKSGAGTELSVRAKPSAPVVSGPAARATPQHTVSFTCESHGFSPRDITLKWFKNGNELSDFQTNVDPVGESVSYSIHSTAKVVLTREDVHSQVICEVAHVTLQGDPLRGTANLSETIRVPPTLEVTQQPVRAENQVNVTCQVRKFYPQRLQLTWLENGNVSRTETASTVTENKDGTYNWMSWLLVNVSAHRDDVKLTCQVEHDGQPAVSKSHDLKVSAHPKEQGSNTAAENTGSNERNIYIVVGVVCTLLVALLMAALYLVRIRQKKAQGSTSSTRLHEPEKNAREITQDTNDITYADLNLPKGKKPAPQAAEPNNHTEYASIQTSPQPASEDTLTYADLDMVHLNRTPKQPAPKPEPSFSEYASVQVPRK
T1 sequence (Q08722 whole entry, looked up, the tested form may be a part): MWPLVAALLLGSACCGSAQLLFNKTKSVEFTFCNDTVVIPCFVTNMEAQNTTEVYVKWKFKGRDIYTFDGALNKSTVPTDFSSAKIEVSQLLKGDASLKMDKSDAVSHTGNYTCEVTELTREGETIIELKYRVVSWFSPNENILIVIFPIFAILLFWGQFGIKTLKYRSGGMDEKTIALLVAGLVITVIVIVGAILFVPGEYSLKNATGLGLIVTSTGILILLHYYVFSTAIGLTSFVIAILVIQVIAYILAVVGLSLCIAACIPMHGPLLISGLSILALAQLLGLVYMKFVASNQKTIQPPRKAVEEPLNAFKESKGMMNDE
Outline: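 Inhibition of soluble CD47/SIRPalpha ectodomain association by titrated compounds, measured as 665/615 nm time-resolved FRET ratio after sequential 30 min room-temperature incubations.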

[15] = biological target: T1, Tyrosine-protein phosphatase non-receptor type substrate 1 (Homo sapiens) + Leukocyte surface antigen CD47 (Homo sapiens); experiment: CD47-SIRPalpha protein protein interaction - HTRF assay qHTS validation (AID 1347058; active = well fitted curve in the direction sought with a large enough effect in the signal ratio, not every such curve was filed as active; the % refers to the signal ratio; note: series mostly up to about 38 µM)
Outline: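 Soluble extracellular domains (6His-CD47, Avi-tag-biotinylated SIRPalpha) in PBS pH 7.4 with 0.05% IGEPAL CA-630. Compounds were preincubated 30 min at RT with CD47 and anti-His-Eu, then SIRPalpha and SAV-XL665 were added. TR-FRET 665/615 ratio.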

[16] = biological target: T1, Tyrosine-protein phosphatase non-receptor type substrate 1 (Homo sapiens) + Leukocyte surface antigen CD47 (Homo sapiens); experiment: CD47-SIRPalpha protein protein interaction - Alpha assay qHTS validation (AID 1347059);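 note: bead proximity luminescence from CD47 binding SIRPalpha after compound preincubation with SIRPalpha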
Outline: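 AlphaScreen signal between CD47-His (12.5 nM) and biotin-SIRPalpha (25 nM) soluble extracellular domains, bead-captured via Ni-NTA and streptavidin. Compounds, in 7-point titrations, met SIRPalpha 30 min before CD47; PBS pH 7.4 with 0.05% IGEPAL.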

[17] = biological target: Parathyroid hormone/parathyroid hormone-related peptide receptor (Homo sapiens) (UniProt Q03431); experiment: qHTS for PTHR1 Agonists: Optimization Screen against the NCGC LOPAC library (AID 1347079);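 note: GloSensor cAMP luminescence in HEK-293 GP2 cells expressing human PTHR1 with IBMX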
Parathyroid hormone/parathyroid hormone-related peptide receptor (Homo sapiens), sequence (Q03431 whole entry, looked up): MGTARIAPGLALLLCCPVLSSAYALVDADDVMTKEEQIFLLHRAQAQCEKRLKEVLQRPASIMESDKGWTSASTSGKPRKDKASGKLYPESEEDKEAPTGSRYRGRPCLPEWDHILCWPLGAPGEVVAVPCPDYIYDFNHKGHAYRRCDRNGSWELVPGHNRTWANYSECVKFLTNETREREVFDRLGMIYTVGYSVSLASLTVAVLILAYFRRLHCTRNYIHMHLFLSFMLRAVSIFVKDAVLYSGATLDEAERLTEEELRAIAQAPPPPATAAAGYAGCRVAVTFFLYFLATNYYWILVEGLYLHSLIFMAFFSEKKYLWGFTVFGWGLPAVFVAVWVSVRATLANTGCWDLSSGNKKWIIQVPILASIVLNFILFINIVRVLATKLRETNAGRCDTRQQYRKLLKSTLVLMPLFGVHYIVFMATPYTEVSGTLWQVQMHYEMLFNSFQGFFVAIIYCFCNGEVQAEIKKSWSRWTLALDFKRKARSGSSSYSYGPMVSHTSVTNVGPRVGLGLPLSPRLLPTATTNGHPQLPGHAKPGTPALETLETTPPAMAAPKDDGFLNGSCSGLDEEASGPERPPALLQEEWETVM
Outline: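 Signal increase flags agonism. GP2 cells, derived from HEK-293, express human PTHR1 and a GloSensor cAMP construct.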

[18] = qHTS of pediatric cancer cell lines to identify multiple opportunities for drug repurposing: Primary screen for TC32 cells (AID 1347089); note: nearly all actives have a fitted effect of over 60% in size
Outline: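 qHTS, TC32, 48 h drug treatment, CellTiter-Glo luminescence as a proxy for metabolically active cells; primary top concentration 46 µM (MIPE 11-pt, NPC 8-pt); confirmatory 11-pt.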

COc1cc2c(cc1OC)CN(CCc1ccc(NC(=O)c3cccc4c(=O)c5cccc(OC)c5[nH]c34)cc1)CC2
Potency [1]: inactive
Potency [2]: inactive
IC50 (viability decrease) [3]: 10.5 µM (active)
Potency [4]: inactive
Potency [5]: inactive
Potency [6]: inactive
Potency [7]: inactive

CCOC(=O)C1=C[C@@]2(CC)CCCN3CCc4c(n1c1ccccc41)[C@H]32
Potency [1]: inactive
Potency [2]: inactive
IC50 (viability decrease) [3]: inactive

Cc1cc(Nc2nc(N[C@@H](C)c3ncc(F)cn3)ncc2Cl)n[nH]1
Potency [1]: inactive
Potency [2]: inactive
IC50 (viability decrease) [3]: inactive
Potency [5]: 16.6 µM (active) and 1.03 µM (active)
Potency [6]: inactive
Potency [8]: 2.96 µM (active)
Potency [7]: 23.5 µM (active)
Potency [9]: 1.18 µM (active)

CC(C)c1onc(-c2c(Cl)cccc2Cl)c1COc1ccc(/C=C/c2cccc(C(=O)O)c2)c(Cl)c1
Potency [1]: inactive
Potency [10]: 18.7 µM (active)
Potency [4]: inactive

C[C@H](NC(=O)Cc1cc(F)cc(F)c1)C(=O)N[C@@H]1C(=O)N(C)c2ccccc2-c2ccccc21
Potency [1]: inactive
Potency [2]: inactive
IC50 (viability decrease) [3]: inactive
Potency [11]: inactive
Potency [5]: inactive
Potency [6]: inactive
Potency [8]: 11.8 µM (active)
Potency [7]: inactive

Cc1cc(-c2ccc(CC(=O)Nc3ccc(-c4cccnc4)cc3)cc2)ccn1
Potency [1]: inactive
Potency [2]: inactive
IC50 (viability decrease) [3]: 18.7 µM (active)
Potency [9]: 23.5 µM (active)

Cc1[nH]c(=O)c(C#N)cc1-c1ccc2nccn2c1
Potency [1]: inactive
Potency [2]: inactive
IC50 (viability decrease) [3]: inactive
Potency [5]: inactive
outcome [12]: inactive
Potency [13]: inactive
Potency [6]: inactive
outcome [14]: inactive
outcome [15]: inactive
outcome [16]: inactive
outcome [17]: inactive
Potency [18]: inactive
Potency [8]: inactive
Potency [7]: inactive
Potency [9]: inactive

OC(CN1CCC(Cc2ccc(F)cc2)CC1)c1ccc(Cl)cc1 (configuration not stated)
Potency [1]: inactive
Potency [2]: inactive
IC50 (viability decrease) [3]: inactive
Potency [5]: inactive
outcome [12]: inactive
Potency [13]: inactive
Potency [6]: inactive
outcome [14]: inactive
outcome [15]: inactive
outcome [16]: inactive
outcome [17]: inactive
Potency [18]: inactive
Potency [8]: inactive
Potency [9]: inactive

O=C(OCC#CCSc1nnc(-c2ccc3ccccc3c2)o1)c1cc2ccccc2s1
Potency [1]: inactive
Potency [2]: inactive

CC1(C)SCCN(S(=O)(=O)c2ccc(OCC#CCO)cc2)[C@@H]1C(=O)NO
Potency [1]: inactive
Potency [2]: inactive
IC50 (viability decrease) [3]: inactive
Potency [11]: inactive
Potency [5]: inactive
Potency [6]: inactive
Potency [8]: inactive
Potency [7]: inactive

CCN(c1ccccc1)c1cc(NC)[n+](C)c(C)n1
Potency [1]: inactive
Potency [2]: inactive
IC50 (viability decrease) [3]: inactive
Potency [4]: inactive
Potency [5]: inactive
Potency [6]: inactive
Potency [18]: inactive
Potency [8]: inactive

Cc1c(CCOc2ccc(C(=O)O)cc2)c2cc(Cl)ccc2n1C(c1ccccc1)c1ccccc1
Potency [1]: inactive
Potency [2]: inactive
IC50 (viability decrease) [3]: inactive
Potency [5]: inactive
Potency [6]: inactive
Potency [18]: inactive
Potency [7]: inactive

OC[C@H](Cc1ccccc1)Nc1nc(Oc2ccc3c(c2)CCC3)nc2c1ncn2Cc1ccc(-c2ccccc2)cc1
Potency [1]: inactive
Potency [4]: 1.32 µM (active)
Potency [6]: 4.18 µM (active)
Potency [8]: 11.8 µM (active)

O=C(O)[C@@H](c1ccc(OCc2ccc3ccccc3n2)cc1)C1CCCC1
Potency [1]: inactive
Potency [2]: inactive
Potency [5]: inactive
Potency [6]: inactive
Potency [18]: inactive
Potency [8]: inactive
Potency [7]: inactive
Potency [9]: inactive

CCOc1cc(C=C2C(=O)N(c3ccccc3)N=C2C)cc(Cl)c1OCC(=O)OC
Potency [1]: inactive
Potency [2]: inactive
Potency [5]: inactive
Potency [6]: inactive
Potency [18]: inactive

COc1cccc2cc(-c3nc(C4CCC(C(=O)O)CC4)n4ncnc(N)c34)[nH]c12 (configuration not stated)
Potency [1]: 0.833 µM (active)
Potency [2]: 0.372 µM (active)
Potency [4]: inactive
Potency [11]: 1.3 µM (active)
Potency [5]: 296 nM (active) and 1.46 µM (active) and 1.3 µM (active)
Potency [6]: inactive
Potency [7]: 0.935 µM (active)

Cn1c(=O)c(F)c(Nc2ccc(I)cc2F)c2c(=O)n(C[C@@H](O)CO)cnc21
Potency [1]: 0.418 µM (active)
Potency [2]: 8.33 µM (active)
Potency [5]: inactive
Potency [6]: inactive
Potency [18]: inactive
Potency [8]: 18.7 µM (active)
Potency [7]: inactive
Potency [9]: inactive

CN(C)c1ccc(C2Nc3ccc4ccccc4c3C3=C2C(=O)CC(C)(C)C3)cc1Br (configuration not stated)
Potency [1]: inactive
Potency [2]: inactive
Potency [5]: inactive
Potency [8]: inactive

Nc1nccc(-c2ccc3noc(-c4ccc(Cl)cc4)c3c2)n1
Potency [1]: inactive
Potency [2]: inactive
Potency [5]: inactive
Potency [6]: inactive
Potency [18]: inactive
Potency [9]: 7.43 µM (active)

c1ccc(-c2nn3c(c2-c2ccnc4cc(OCCN5CCOCC5)ccc24)CCC3)nc1
Potency [1]: inactive
Potency [4]: inactive
Potency [11]: inactive
Potency [6]: inactive
Potency [18]: inactive
Potency [8]: inactive

O=C(NOC[C@H](O)CO)c1ccc(F)c(F)c1Nc1ccc(I)cc1F
Potency [1]: 9.35 µM (active)
Potency [2]: 0.0053 µM (active)
Potency [5]: inactive
Potency [6]: inactive
Potency [18]: inactive
Potency [8]: 18.7 µM (active)
Potency [7]: inactive
Potency [9]: 5.9 µM (active)

COc1cc2nccc(Oc3ccc(NC(=O)NC4CC4)c(Cl)c3)c2cc1C(N)=O
Potency [1]: 18.7 µM (active)
Potency [2]: inactive
Potency [4]: inactive
Potency [11]: inactive
Potency [5]: inactive
Potency [8]: 4.69 µM (active)
Potency [7]: 0.526 µM (active)

CN(C(=O)c1ccc(F)cc1C(F)(F)F)C1CCN(c2nnc(-c3ccnn3C)c3ccccc23)CC1
Potency [1]: inactive
Potency [2]: inactive
Potency [5]: inactive
Potency [6]: inactive
Potency [18]: inactive
Potency [7]: inactive
Potency [9]: 11.8 µM (active)
